This passage reports binding signal results from article PMC7862700, “An all-to-all approach to the identification of sequence-specific readers for epigenetic DNA modifications on cytosine”.

Common to all, as to assay: DAPPL (digital affinity profiling via proximity ligation, sequencing); 10 mM Tris-HCl pH 7.5, 50 mM NaCl, 1 mM DTT, 4% glycerol, room temperature, 30 min; GST-TFs on glutathione beads, 16-mer random dsDNA library, 0.1% formaldehyde crosslink after washing; high values mean tight binding
In one assay the target is T1, FEV (Homo sapiens, UniProt Q99581 1-238).
T1 sequence: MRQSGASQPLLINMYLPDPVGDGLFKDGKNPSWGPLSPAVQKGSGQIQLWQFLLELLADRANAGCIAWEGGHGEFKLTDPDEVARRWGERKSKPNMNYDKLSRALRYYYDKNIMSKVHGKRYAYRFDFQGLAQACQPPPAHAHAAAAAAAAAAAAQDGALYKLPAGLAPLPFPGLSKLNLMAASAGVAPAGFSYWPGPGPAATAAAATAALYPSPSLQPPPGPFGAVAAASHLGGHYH
Particulars: protein: recombinant; tags: N-terminal GST; dsDNA, one strand shown. The essentials:
(§1)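 A tag-only sample was pooled with DNA-barcoded human transcription factors that had been expressed in yeast as GST fusions and captured on glutathione beads. The pools were incubated for 30 min at room temperature with 200 nmole of a random double-stranded 16-mer DNA library in Tris/NaCl/DTT/glycerol buffer, then washed, crosslinked with 0.1% formaldehyde, proximity-ligated (BsaI/T4 ligase, 1 h, 37 °C), PCR-amplified and sequenced on an Illumina NextSeq500. Binding signal is each hexamer's read frequency for a factor divided by its frequency for the tag-only sample.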

For the next assay, the target named is ETV5 (Homo sapiens, UniProt P41161 1-510). The settings on record: protein: recombinant; tags: N-terminal GST; dsDNA, one strand shown. The method, boiled down:
as §1

For the next assay, the target named is HSF1 (Homo sapiens, UniProt Q00613 1-529). The settings on record: protein: recombinant; tags: N-terminal GST; chain copies: 3; dsDNA, one strand shown. The essentials: as §1
The next assay addresses T2, SPIC (Homo sapiens, UniProt Q8N5J4 1-248).
T2 sequence: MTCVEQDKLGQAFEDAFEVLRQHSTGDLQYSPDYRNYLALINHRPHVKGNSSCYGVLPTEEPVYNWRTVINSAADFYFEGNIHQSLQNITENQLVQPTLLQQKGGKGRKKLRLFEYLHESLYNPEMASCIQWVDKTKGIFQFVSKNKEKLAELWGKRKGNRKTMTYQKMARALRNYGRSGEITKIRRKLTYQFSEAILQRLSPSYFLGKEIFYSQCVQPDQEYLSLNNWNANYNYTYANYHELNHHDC
The settings on record: protein: recombinant; tags: N-terminal GST; dsDNA, one strand shown. The essentials: as §1

The next assay addresses ELF4 (Homo sapiens, UniProt Q99607 1-663). The settings on record: protein: recombinant; tags: N-terminal GST; dsDNA, one strand shown. The essentials:
as §1

The next assay has as its target T3, ELK4 (Homo sapiens, UniProt P28324-2 1-405).
T3 sequence: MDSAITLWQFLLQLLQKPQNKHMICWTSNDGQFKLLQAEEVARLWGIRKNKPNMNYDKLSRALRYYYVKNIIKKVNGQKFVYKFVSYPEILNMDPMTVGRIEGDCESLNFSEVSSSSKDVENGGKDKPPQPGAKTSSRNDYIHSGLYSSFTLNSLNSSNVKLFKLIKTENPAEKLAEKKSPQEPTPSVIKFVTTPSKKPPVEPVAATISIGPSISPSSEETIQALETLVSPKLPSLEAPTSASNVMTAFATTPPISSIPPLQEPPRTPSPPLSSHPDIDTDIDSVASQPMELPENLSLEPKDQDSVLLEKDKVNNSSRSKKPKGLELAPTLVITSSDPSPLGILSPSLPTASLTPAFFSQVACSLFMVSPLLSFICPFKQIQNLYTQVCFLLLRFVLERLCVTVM
Particulars: protein: recombinant; tags: N-terminal GST; dsDNA, one strand shown. The method, boiled down:
as §1

Another assay deals with T4, ETV2 (Homo sapiens, UniProt O00321 1-342).
T4 sequence: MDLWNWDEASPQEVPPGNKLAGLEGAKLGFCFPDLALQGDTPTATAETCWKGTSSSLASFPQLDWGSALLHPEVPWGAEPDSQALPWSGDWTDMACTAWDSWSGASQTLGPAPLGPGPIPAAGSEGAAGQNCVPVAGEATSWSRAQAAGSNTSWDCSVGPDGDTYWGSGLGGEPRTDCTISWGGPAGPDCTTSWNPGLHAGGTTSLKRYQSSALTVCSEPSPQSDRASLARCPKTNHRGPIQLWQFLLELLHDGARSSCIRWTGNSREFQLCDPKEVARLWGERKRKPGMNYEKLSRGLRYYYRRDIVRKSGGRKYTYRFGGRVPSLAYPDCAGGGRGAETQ
The settings on record: protein: recombinant; tags: N-terminal GST; dsDNA, one strand shown. The method, boiled down:
as §1

In another assay the target is T5, ELF3 (Homo sapiens, UniProt P78545 1-371).
T5 sequence: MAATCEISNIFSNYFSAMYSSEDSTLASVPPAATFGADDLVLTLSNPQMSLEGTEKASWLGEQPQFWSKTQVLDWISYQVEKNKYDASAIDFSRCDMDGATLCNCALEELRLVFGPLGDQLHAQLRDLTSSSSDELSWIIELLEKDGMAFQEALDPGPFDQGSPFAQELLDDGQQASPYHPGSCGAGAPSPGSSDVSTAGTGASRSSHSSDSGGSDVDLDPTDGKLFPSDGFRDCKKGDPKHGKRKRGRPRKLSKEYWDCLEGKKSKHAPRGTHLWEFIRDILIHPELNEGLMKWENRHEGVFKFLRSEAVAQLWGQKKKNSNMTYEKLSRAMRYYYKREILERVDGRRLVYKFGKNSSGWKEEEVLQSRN
The settings on record: protein: recombinant; tags: N-terminal GST; dsDNA, one strand shown. The essentials: as §1

The target in the next assay is CRX (Homo sapiens, UniProt O43186 1-299). Particulars: protein: recombinant; tags: N-terminal GST; dsDNA, one strand shown. The essentials: as §1
For the next assay, the target named is ETV1 (Homo sapiens, UniProt P50549 1-477). Particulars: protein: recombinant; tags: N-terminal GST; dsDNA, one strand shown. The essentials: as §1
The target in the next assay is T6, ERF (Homo sapiens, UniProt P50548 1-548).
T6 sequence: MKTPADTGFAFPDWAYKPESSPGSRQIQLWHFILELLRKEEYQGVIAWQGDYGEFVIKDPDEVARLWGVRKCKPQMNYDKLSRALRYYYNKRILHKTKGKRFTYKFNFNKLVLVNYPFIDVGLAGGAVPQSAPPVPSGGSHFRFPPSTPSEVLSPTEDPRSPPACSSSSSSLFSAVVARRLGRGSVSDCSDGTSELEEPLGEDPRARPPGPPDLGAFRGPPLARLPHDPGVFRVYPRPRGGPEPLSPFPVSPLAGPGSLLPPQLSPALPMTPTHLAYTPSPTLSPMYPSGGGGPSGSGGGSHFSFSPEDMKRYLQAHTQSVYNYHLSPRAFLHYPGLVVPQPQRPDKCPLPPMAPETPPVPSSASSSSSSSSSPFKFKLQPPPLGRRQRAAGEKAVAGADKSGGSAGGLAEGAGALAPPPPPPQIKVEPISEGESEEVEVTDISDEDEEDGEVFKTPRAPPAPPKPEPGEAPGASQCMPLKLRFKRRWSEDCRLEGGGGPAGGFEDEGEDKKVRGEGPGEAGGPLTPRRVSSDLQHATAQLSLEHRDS
Particulars: protein: recombinant; tags: N-terminal GST; dsDNA, one strand shown. The method, boiled down:
as §1

Another assay addresses T7, ETV3L (Homo sapiens, UniProt Q6ZN32 1-361).
T7 sequence: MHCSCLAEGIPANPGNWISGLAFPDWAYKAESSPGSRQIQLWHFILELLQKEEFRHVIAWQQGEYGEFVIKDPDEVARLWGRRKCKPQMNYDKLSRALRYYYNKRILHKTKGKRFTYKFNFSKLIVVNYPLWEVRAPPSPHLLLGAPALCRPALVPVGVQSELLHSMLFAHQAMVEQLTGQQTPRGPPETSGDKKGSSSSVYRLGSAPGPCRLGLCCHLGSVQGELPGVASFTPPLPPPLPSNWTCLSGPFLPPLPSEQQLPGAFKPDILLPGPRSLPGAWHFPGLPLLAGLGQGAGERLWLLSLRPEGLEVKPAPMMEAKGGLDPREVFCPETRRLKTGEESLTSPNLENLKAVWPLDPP
Particulars: protein: recombinant; tags: N-terminal GST; dsDNA, one strand shown. The essentials:
as §1

For a further assay, the target named is T8, ETS2 (Homo sapiens, UniProt P15036 1-469).
T8 sequence: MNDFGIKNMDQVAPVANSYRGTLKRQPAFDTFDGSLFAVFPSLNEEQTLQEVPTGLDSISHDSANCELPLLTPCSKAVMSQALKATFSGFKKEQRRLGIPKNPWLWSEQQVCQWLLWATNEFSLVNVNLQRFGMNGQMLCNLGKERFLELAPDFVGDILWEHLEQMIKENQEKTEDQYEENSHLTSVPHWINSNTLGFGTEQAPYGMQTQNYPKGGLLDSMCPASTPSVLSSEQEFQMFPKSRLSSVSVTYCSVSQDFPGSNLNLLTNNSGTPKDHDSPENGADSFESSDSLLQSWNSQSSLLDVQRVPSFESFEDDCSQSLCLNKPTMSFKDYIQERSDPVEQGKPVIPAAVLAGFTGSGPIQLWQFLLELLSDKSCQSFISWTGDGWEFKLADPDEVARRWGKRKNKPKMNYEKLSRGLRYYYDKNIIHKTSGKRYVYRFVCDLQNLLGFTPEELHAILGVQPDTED
Particulars: protein: recombinant; tags: N-terminal GST; dsDNA, one strand shown. The method, boiled down: as §1

Another assay deals with T9, SPDEF (Homo sapiens, UniProt O95238 1-335).
T9 sequence: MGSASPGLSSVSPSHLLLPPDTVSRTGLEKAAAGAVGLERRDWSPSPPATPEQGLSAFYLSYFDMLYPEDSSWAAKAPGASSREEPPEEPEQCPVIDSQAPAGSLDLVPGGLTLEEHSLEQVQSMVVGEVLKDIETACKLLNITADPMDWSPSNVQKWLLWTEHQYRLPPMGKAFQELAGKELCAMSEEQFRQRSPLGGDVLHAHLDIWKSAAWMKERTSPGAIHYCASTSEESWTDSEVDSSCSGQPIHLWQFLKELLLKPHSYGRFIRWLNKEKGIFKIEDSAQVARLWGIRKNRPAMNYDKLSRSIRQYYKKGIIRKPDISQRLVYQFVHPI
Particulars: protein: recombinant; tags: N-terminal GST; dsDNA, one strand shown. The method, boiled down:
as §1

Another assay concerns the target T10, ETV7 (Homo sapiens, UniProt Q9Y603 1-341).
T10 sequence: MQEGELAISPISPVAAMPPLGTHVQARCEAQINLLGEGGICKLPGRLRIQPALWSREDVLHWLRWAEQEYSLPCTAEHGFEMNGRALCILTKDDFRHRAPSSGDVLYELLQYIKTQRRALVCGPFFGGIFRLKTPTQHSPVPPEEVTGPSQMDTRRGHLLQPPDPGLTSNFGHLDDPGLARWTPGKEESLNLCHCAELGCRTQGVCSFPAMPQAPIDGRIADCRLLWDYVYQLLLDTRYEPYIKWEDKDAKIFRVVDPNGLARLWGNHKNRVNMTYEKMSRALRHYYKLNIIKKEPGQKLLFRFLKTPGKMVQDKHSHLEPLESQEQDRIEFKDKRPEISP
Particulars: protein: recombinant; tags: N-terminal GST; dsDNA, one strand shown. The essentials:
as §1

A further assay concerns the target T11, ELF5 (Homo sapiens, UniProt Q9UKW6-2 1-255).
T11 sequence: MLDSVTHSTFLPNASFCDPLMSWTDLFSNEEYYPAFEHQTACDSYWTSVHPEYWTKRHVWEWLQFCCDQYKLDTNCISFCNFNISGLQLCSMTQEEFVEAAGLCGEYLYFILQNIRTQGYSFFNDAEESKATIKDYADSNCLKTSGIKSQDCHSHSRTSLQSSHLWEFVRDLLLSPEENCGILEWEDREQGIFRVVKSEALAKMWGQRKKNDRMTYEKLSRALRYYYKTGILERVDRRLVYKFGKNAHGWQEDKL
Particulars: protein: recombinant; tags: N-terminal GST; dsDNA, one strand shown. The essentials: as §1

A further assay has as its target T12, ETV3 (Homo sapiens, UniProt P41162-2 1-143).
T12 sequence: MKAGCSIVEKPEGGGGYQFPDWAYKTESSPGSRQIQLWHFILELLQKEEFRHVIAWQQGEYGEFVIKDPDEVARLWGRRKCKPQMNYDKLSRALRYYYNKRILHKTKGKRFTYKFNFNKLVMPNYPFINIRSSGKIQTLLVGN
The settings on record: protein: recombinant; tags: N-terminal GST; dsDNA, one strand shown. The method, boiled down:
as §1

For the next assay, the target named is ETV6 (Homo sapiens, UniProt P41212 1-452). The settings on record: protein: recombinant; tags: N-terminal GST; dsDNA, one strand shown. The method, boiled down: as §1
ETV6, sequence (P41212 whole entry): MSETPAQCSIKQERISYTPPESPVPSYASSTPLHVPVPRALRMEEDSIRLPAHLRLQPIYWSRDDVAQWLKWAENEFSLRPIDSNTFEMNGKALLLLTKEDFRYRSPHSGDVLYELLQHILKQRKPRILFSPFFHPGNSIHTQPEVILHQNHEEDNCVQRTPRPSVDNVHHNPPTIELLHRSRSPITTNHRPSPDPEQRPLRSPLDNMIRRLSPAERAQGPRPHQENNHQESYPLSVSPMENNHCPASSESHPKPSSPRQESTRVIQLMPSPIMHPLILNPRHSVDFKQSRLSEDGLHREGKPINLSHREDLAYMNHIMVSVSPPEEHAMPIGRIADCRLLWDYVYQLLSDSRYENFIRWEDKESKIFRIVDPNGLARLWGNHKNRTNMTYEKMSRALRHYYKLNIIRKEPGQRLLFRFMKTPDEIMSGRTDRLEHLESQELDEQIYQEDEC

ELF4, sequence (Q99607 whole entry): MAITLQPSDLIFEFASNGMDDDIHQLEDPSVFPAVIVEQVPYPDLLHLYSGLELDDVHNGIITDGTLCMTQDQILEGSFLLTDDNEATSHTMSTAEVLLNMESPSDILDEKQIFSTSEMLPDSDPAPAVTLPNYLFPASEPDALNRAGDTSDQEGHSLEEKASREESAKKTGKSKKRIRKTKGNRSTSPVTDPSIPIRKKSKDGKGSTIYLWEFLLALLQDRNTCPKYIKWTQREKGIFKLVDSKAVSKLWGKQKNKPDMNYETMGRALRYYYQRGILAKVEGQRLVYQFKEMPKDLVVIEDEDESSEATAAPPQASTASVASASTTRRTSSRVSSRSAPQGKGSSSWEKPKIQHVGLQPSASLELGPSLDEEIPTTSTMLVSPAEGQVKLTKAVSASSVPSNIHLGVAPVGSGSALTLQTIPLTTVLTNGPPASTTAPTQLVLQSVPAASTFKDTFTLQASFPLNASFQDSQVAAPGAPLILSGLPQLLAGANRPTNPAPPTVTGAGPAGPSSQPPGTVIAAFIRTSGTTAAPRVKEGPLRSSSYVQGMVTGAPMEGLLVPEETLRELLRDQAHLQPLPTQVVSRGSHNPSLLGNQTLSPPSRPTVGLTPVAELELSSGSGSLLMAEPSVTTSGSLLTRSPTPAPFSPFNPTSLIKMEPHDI
ETV5, sequence (P41161 whole entry): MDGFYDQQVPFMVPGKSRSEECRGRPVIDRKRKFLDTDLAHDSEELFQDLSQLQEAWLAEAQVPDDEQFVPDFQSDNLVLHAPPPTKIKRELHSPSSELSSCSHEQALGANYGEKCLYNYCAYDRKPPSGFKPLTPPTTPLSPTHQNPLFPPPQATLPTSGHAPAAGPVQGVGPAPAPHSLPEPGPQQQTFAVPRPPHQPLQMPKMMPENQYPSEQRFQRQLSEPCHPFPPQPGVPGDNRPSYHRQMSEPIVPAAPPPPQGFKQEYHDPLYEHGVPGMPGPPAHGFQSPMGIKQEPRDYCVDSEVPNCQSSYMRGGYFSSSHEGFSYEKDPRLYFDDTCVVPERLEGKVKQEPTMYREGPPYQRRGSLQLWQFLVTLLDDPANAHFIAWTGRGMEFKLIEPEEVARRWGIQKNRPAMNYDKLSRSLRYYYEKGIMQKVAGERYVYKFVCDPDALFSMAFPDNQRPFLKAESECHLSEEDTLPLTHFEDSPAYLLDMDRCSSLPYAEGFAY
ETV1, sequence (P50549 whole entry): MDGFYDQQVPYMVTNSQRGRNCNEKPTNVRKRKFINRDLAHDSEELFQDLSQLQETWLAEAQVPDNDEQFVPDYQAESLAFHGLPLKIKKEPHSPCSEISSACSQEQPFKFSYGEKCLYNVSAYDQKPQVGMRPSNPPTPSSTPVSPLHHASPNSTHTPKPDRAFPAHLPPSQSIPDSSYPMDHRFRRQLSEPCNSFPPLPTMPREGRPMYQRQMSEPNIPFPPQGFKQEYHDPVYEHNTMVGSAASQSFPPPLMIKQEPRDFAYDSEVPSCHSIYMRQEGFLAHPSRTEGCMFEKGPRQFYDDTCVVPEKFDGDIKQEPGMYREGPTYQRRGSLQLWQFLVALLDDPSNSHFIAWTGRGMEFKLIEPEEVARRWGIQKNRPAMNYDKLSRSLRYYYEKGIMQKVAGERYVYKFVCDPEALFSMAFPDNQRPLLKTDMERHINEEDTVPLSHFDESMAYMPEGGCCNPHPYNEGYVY
HSF1, sequence (Q00613 whole entry): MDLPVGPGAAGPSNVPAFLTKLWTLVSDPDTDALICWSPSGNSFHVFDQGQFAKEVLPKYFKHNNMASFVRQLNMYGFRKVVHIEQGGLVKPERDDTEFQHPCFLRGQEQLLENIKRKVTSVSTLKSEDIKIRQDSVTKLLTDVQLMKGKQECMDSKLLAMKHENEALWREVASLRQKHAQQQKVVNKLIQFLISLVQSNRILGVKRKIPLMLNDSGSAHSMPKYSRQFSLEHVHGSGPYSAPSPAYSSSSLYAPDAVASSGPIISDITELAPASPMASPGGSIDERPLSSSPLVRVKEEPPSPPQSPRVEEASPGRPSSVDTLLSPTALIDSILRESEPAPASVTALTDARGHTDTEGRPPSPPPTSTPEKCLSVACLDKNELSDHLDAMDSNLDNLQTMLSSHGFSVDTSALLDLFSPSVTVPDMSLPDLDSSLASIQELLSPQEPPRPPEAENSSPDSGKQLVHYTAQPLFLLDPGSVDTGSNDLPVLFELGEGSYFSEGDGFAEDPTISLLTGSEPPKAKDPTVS
CRX, sequence (O43186 whole entry): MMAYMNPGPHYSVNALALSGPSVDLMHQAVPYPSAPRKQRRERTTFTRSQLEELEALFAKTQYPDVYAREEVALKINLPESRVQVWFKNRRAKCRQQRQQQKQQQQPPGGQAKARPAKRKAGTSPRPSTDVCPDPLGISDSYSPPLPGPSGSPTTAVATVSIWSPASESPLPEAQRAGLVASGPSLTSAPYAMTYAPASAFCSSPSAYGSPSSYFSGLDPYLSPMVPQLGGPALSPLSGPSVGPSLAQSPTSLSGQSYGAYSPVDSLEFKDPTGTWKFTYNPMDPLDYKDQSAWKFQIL

Take TACTCA: the binding signal is 1.24 fold enrichment (6-mer frequency, TF over GST control) in the assay with FEV; 1.17 fold enrichment (6-mer frequency, TF over GST control) in the assay with ETV5; 1.12 fold enrichment (6-mer frequency, TF over GST control) with HSF1; 1.19 fold enrichment (6-mer frequency, TF over GST control) with SPIC; 1.23 fold enrichment (6-mer frequency, TF over GST control) in the assay with ELF4; 1.13 fold enrichment (6-mer frequency, TF over GST control) in the assay with ELK4. The binding signal with ETV2 is 1.17 fold enrichment (6-mer frequency, TF over GST control); with ELF3, 1.22 fold enrichment (6-mer frequency, TF over GST control); with CRX, 1.26 fold enrichment (6-mer frequency, TF over GST control); with ETV1, 1.19 fold enrichment (6-mer frequency, TF over GST control); with ERF, 1.14 fold enrichment (6-mer frequency, TF over GST control); in the assay with ETV3L, 1.23 fold enrichment (6-mer frequency, TF over GST control). Besides, the binding signal in the assay with ETS2 is 1.19 fold enrichment (6-mer frequency, TF over GST control); with SPDEF, 1.18 fold enrichment (6-mer frequency, TF over GST control); in the assay with ETV7 it was 1.06 fold enrichment (6-mer frequency, TF over GST control); in the assay with ELF5, 1.18 fold enrichment (6-mer frequency, TF over GST control); with ETV3, 1.14 fold enrichment (6-mer frequency, TF over GST control); with ETV6, 1.22 fold enrichment (6-mer frequency, TF over GST control).
